# PGC1a acetyl inh: PGC1a acetylation modulation, inhibitor mode; AID 651687; hit rate 0.17% among 350,000; U2OS PGC1a acetylation, AlphaScreen anti-acetyl-lysine; with virally co-expressed GCN5 acetyltransferase; inhibition, % at 15.6 µM;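 active = every replicate shows inhibition of at least 40%; inconclusive = mean inhibition at least 40% but some replicate below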;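 also: 0% = neutral control wells and 100% = positive control wells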
# DENV2 CPE rescue: DENV2-induced cell death inhibition. hit rate 1.7% among 350,000. AID 651640. DENV2-infected cells, cytopathic effect rescue, plate reader. CPE inhibition, % at 9.99 µM; in the data active = CPE inhibition above about 20%, passing the limit was not always enough; inconclusive = no clear call, values can overlap the other calls; tested in BHK-21 cells;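 also: 0% = median of neutral control wells and 100% = median of positive control wells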
# ERAP1 HTS inh: ERAP1 (human) enzyme inhibition. Q9NZ08. recombinant ERAP1, Leu-AMC fluorescence, 60 min. inhibition, % at 10.7 µM. hit rate 0.15% among 340,000;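 active = mean replicate inhibition of at least 30%, or all replicates individually reaching that 30% level; inactive = mean below 30% and not every replicate reaching it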;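 also: 0% = neutral control wells and 100% = L-leucinethiol positive control wells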
# Target sequence (Q9NZ08 whole entry, looked up): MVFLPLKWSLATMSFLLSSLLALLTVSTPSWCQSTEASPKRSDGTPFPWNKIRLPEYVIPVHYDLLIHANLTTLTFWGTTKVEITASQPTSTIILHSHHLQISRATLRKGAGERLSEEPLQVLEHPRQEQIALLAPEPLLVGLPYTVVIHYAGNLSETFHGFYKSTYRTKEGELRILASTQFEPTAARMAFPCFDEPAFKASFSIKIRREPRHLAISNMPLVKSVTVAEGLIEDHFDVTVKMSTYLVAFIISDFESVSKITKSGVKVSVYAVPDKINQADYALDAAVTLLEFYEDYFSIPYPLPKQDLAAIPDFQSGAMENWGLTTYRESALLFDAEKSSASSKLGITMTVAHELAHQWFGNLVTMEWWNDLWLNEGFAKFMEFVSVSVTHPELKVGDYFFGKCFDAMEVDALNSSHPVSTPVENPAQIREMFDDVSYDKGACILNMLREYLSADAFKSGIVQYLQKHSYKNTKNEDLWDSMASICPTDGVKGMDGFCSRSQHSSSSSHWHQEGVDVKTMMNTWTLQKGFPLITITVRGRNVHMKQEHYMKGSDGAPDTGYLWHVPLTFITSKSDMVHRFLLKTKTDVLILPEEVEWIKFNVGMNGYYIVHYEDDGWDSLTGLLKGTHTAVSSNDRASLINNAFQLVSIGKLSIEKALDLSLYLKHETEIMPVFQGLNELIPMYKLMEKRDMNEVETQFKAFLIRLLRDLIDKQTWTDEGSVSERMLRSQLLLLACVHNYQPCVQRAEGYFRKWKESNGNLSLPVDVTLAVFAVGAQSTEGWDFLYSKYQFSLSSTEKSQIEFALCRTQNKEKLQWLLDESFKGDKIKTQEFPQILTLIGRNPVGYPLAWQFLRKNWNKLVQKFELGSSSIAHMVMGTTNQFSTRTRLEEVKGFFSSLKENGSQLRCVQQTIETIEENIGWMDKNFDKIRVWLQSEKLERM
# rRNA inh HTS: inhibits bacterial ribosomal RNA function over humanized ribosomes; hit rate 1.6% among 350,000; AID 720706; GFP signal change (wild-type ribosome), % (concentration not given with the values); E. coli WT GFP vs humanized-ribosome RFP mutants, fluorescence, 24 h; active compounds read low; DMSO median 0, no signal -100;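 active = significant combined selectivity score with lowered wild-type GFP, culture density cut under 30%, mutant RFP and density less affected; inactive = any of these conditions unmet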
# INS-1E GSIS act: primary screen for activators of insulin secretion dependent on glucose, INS-1E cells, GLuc reporter luminescence; INS-1E GLuc reporter insulin secretion, 2-3 h; activation, % at 16.6 µM; hit rate 0.61% among 370,000; AID 743287;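 active = lowest replicate activation of at least 40%, so every replicate reaches that level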;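 also: 0% = median of neutral control wells and 100% = median of IBMX positive control wells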
# CaV13 FRET inh: Primary screen for inhibitors of IQ motif and Ca2+-dependent inactivation inhibitor domain binding in CACNA1D, Förster resonance energy transfer in living cells, … | HEK cells, CFP/YFP FRET ICDI-IQ, plate reader, 10 min; percent FRET-ratio fall versus neutral wells | inhibition, % at 12.3 µM | hit rate 0.098% among 340,000 | AID 743397;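 active = mean replicate inhibition of at least 30% and at least 1% of replicates passing that level; inconclusive = only one of the two criteria is met; inactive = neither criterion is met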;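 also: 0% = median of the neutral control wells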
# * marks the source's active call; other numbers are inactive results; ? = inconclusive; . = no result shown. Only some compounds are listed: those with a hit (about 3.2% of all), similar ones and a draw of the others.
SMILES,PGC1a acetyl inh,DENV2 CPE rescue,ERAP1 HTS inh,rRNA inh HTS,INS-1E GSIS act,CaV13 FRET inh
COc1ccccc1-c1ccc([C@@H]2[C@@H](C#N)N(C(=O)c3cccnc3)[C@@H]2CO)cc1,3,6,-3,-1,-4,.
CC1(C(=O)NCc2ccccc2)CN(S(C)(=O)=O)CC(=O)N1CCc1ccc(O)cc1 (stereo not drawn),.,26*,0,3,-2,-10
CCCCCCCCOC(=O)C[N+](C)(C)C/C=C(/C)Cl,3,9,12,-35*,-31,-7
O=C(C[C@@H]1CC[C@H](NC(=O)CCN2CCCCC2)[C@H](CO)O1)Nc1ccc(-c2ccccc2)cc1,-2,10,-3,1,0,.
C=CCSc1nc(=O)n2cccc(C)c2n1,-1,.,-2,14,67*,-8
C/C=C/c1ccc([C@H]2[C@@H](CNS(C)(=O)=O)N(CC3CCCC3)[C@H]2CO)cc1,-11,51*,3,0,-28,.
O=C(N[C@@H]1C=C[C@@H](CC(=O)N2CCc3ccccc3C2)O[C@H]1CO)C1CCC1,9,1,0,-3,1,.
Cc1ccc2nc(SCC(=O)NCc3cccs3)c(C#N)cc2c1,3,.,.,.,54*,-5
CC1(C)CC(=O)C2=C(C1)Nc1ccccc1NC2c1ccc(F)c(F)c1 (stereo not drawn),-9,23*,5,2,12,-4
O=C(Nc1ccc(F)cc1)N1CC(=O)N2[C@@H](CO)[C@H](c3ccc(C#Cc4ccc(F)cc4)cc3)[C@@H]2C1,9,5,3,-16,-8,.
Cc1noc(C)c1S(=O)(=O)N(C)C[C@@H]1Oc2ccc(NS(=O)(=O)c3ccc(Cl)cc3)cc2C(=O)N([C@@H](C)CO)C[C@@H]1C,-4,5,1,0,-18,.
CCCC#Cc1ccc([C@@H]2[C@@H](CO)N3CCCCN(Cc4ccncc4)C[C@H]23)cc1,-6,47*,4,8,-11,.
COc1cc(-c2nnc(SCC(=O)c3ccccc3)o2)cc(OC)c1OC,2,.,2,-25*,-3,-9
COc1ccc(C2NC(=S)NC3=C2CCCC3=C2SCCS2)cc1 (stereo not drawn),45*,8,-2,12,2,-7
Cc1n(Cc2ccccc2)c2ccccc2[n+]1Cc1ccccc1,0,-2,2,-34*,-9,-5
COc1ccc2sc(C)[n+](C)c2c1,?,.,11,20,-1,-6
CCOc1ccc(-n2c(SCC(N)=O)nnc2-c2cccnc2)cc1,.,23*,7,3,-5,-5
O=C(O)c1cccc(-c2csc(C(O)c3ccc(F)c(F)c3)n2)c1 (stereo not drawn),-34,41*,7,-4,3,-5
O=C(COC(=O)C1CC(=O)N(Cc2ccco2)C1)Nc1ccc(F)cc1F (stereo not drawn),.,74*,-1,10,-4,-3
C/C(=N/NC(=O)CSc1nc2ccccc2n1C)c1ccncc1,4,0,1,0,-5,3
COCC(=O)Nc1ccc2c(c1)OC[C@H](C)N(CC1CC1)C[C@H](C)[C@@H](OC)CN(C)C2=O,12,10,1,-1,3,.
COc1ccccc1CCNC(=O)Nc1cccc([N+](=O)[O-])c1,6,.,-7,-20*,-34,-4
COCCN1CCCC(CNCc2cn(C)nc2-c2ccc(Oc3ccccc3)cc2)C1 (stereo not drawn),-17,.,0,3,17,-7
C[C@@H]1CN([C@H](C)CO)C(=O)c2cccc(NC(=O)C3CC3)c2O[C@H]1CN(C)S(=O)(=O)c1cn(C)cn1,1,-6,0,0,13,.
CC(=O)OC1CC(c2cc(C(C)(C)C)c(O)c(C(C)(C)C)c2)=NO1 (stereo not drawn),1,-2,-1,-21*,.,-4
SMILES,PGC1a acetyl inh,DENV2 CPE rescue,ERAP1 HTS inh,rRNA inh HTS,INS-1E GSIS act,CaV13 FRET inh
CO[C@H]1CN(C)C(=O)c2ccc(NS(C)(=O)=O)cc2OC[C@@H](C)N(Cc2cncnc2)C[C@H]1C,0,0,0,2,2,.
O=C(C[C@H]1C=C[C@H](NS(=O)(=O)c2ccccc2)[C@H](CO)O1)N1CCC(Cc2ccccc2)CC1,-8,96*,.,-2,-15,.
Cc1ccc(Cl)cc1NC(=O)CCC(=O)O,.,-1,45*,9,8,-5
CC(=O)Nc1ccc2nc(-c3ccncc3)[nH]c2c1,5,.,.,.,.,-4
Cc1cc(OCCCN2CCC(C(O)(c3ccccc3)c3ccccc3)CC2)ccc1Br,.,-1,1,-46,477*,-5
C[C@@H]1CN([C@H](C)CO)C(=O)Cc2cc(NC(=O)Nc3ccc(C(F)(F)F)cc3)ccc2O[C@H]1CN(C)Cc1ccc(C(F)(F)F)cc1,0,6,1,3,8,.
CCC(=O)N1[C@H](CO)[C@@H](c2ccccc2)C12CN(Cc1ccccc1F)C2,-6,1,-3,3,-7,.
COc1ccc(S(=O)(=O)N(C)C[C@@H]2Oc3ccc(NS(=O)(=O)c4ccc(C)cc4)cc3CC(=O)N([C@@H](C)CO)C[C@H]2C)cc1,-5,-6,.,-4,2,.
COc1ccc2ccccc2c1/C=N/NC(=O)c1cccc(Br)c1,.,7,1,.,.,-2
COc1ccc(NC(=O)N(C)C[C@H]2OCCCC[C@@H](C)Oc3ccc(NS(C)(=O)=O)cc3C(=O)N([C@H](C)CO)C[C@H]2C)cc1,9,95*,5,-5,-6,.
COC(=O)C[C@H]1C[C@H]2c3cc(NC(=O)CC4CC4)ccc3O[C@H]2[C@@H](CO)O1,2,1,0,4,20,.
COc1ccc(-c2nc(CCl)cs2)cc1OC,.,9,-3,4,62*,-7
C=CCNc1nc(C(=O)OCC(=O)NCc2ccccc2OC)cs1,-10,66*,0,6,-5,-5
COc1ccccc1N(CC(=O)NCCSCc1ccccc1)S(=O)(=O)c1ccccc1,-3,5,1,-15*,-21,-6
O=C(c1cccnc1)N1CC2(C1)[C@H](c1ccccc1)[C@@H](CO)N2Cc1ccccc1,0,108*,-2,4,8,.
Cc1noc(C)c1S(=O)(=O)N(C)C[C@@H]1Oc2ccc(NC(=O)Nc3ccccc3)cc2CC(=O)N([C@@H](C)CO)C[C@@H]1C,-1,.,.,5,-13,.

# High-throughput results (PubChem BioAssay)
